From the supplement of paper PMC7156485
Values joined by “and” are separate entries in the source; they are usually repeats but may differ in a detail not shown here. Equal entries are not always repeated.

Each compound was assayed on TDF (assay: H1.0 immunofluorescence intensity relative to DMSO (% of DMSO); higher = stronger H1.0 induction, active = 120 or more). Conditions: concentration: 10 µM; 24 h.
How it was run: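 Compounds were applied at 10 µM for 24 h at 37 °C, in triplicate, to HCC1569 and TDF cells. The cells were then fixed and stained for H1.0, and nuclei were counterstained with DAPI. Nuclear H1.0 intensity or cell number is reported relative to the plate control as a percent, taking the median of replicates. Smoothing for positional effects was applied to HCC1569 values only.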
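Also: TDF is a line of transformed human dermal fibroblasts of mesenchymal origin.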

| Compound | H1.0 immunofluorescence intensity |
| --- | --- |
| CCCCCC(O)c1cccc(OCc2ccc3ccccc3n2)c1 (configuration not stated) | 104 (inactive) and 91.2 (inactive) |
| O=C(O)c1ccccc1C(=O)Nc1ccc(-c2ccccc2)cc1 [2-[([1,1'-biphenyl]-4-ylamino)carbonyl]benzoic acid] | 98.7 (inactive) |
| COC(=O)Nc1nc2ccc(S(=O)c3ccccc3)cc2[nH]1 (configuration not stated) [Oxfendazole] | 108 (inactive) |
| CC(NC(CCc1ccccc1)C(=O)O)C(=O)N1CCCC1C(=O)O (configuration not stated) [Enalaprilat] | 104 (inactive) |
| Cc1cnc(C(=O)O)c[n+]1[O-] [Acipimox] | 95.2 (inactive) |
| O=C1NC(=O)c2c1c1c3ccccc3[nH]c1c1[nH]c3cc(Br)ccc3c21 [Cdk4 Inhibitor] | 91.2 (inactive) |
| COc1cc(Br)c(S(=O)(=O)Nc2ccc(Cl)c(O[C@@H]3CCN(C)C3)c2)cc1OC | 94.8 (inactive) |
| CC1CC2C(C(O)CC3(C)C2CCC3(O)C(=O)CO)C2(C)C=CC(=O)C=C12 (configuration not stated) [Methylprednisolone] | 88.6 (inactive) |
| CC1CCC2C(C)(CO)C(O)CCC2(C)C12CCC(CO)(CCO)O2 (configuration not stated) [Lagochiline] | 97 (inactive) |
| Cc1ccc(S(=O)(=O)NC(=O)NN2CC3CCCC3C2)cc1 (configuration not stated) [Gliclazide] | 89 (inactive) |
| N#CC(=C(N)Sc1ccccc1N)c1cccc(C(O)c2ccncc2)c1 (configuration not stated) [MEK Inhibitor I] | 98.7 (inactive) |
| Cc1cccc(C(=O)NCN2CCN(c3ccccc3C#N)CC2)c1.O=C(O)C=CC(=O)O [PD 168,077 maleate] | 97.3 (inactive) |
